Screening data deposited in PubChem BioAssay by several laboratories.
ZTA counter – ZTA (EBV) inhibition in EBNA-1 counter-screen; AID 2234; ZTA-DNA binding, fluorescence polarization; inhibition, % at 11 µM; actives 0.15% (n = 320,000); in the data active = inhibition above about 33%
NCF1 inh – blocks human p47phox regulatory protein of NADPH oxidases; P14598; p47phox/p22phox peptide binding, fluorescence polarization, 2 h; inhibition, % at 24.7 µM; actives 0.53% (n = 220,000);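 active = inhibition above about 30%, limit read from the data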;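 also: 0% = p47phox with labelled peptide and 100% = labelled peptide alone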
Target sequence (P14598 whole entry, looked up): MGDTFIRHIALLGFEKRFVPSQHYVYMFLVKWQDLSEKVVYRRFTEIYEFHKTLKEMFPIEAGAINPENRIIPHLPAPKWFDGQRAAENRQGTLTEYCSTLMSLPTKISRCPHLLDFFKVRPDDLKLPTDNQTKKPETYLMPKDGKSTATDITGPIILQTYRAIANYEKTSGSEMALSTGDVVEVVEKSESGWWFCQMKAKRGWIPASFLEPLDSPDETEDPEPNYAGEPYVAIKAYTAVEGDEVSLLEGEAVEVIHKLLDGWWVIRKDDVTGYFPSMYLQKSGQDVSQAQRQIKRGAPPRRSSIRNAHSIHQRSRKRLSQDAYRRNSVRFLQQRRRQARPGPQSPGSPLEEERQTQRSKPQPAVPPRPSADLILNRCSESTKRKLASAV
aDG glyco act – alpha-DG glycosylation activation; Pro5-aDG cells, alpha-DG glycosylation AlphaScreen (IIH6); 0% Pro5, 100% B10-LARGE cell signal; activation, % at 10 µM; actives 0.22% (n = 360,000); AID 624168;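 active = activation of at least 8% versus controls, or a plate z-score of at least 8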;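 also: Pro5 are CHO cells carrying HIG-tagged alpha-DG that lacks glycosylation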
PG9 Ab binder – binds the HIV-1 gp120 antibody PG9; AID 624416; actives 0.43% (n = 360,000); TR-FRET gp120-PG9 antibody binding; inhibition, % at 6.7 µM; in the data active = inhibition above about 8.5%
Rev-erbA mod – modulates human Rev-erb alpha binding to DNA. Rev-erbα–FITC-DNA binding, fluorescence polarization, 90 min. activity, % at 10 µM. actives 0.79% (n = 370,000). P20393. AID 1259318;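 active = activity above about 14%, limit read from the data; passing the limit was not always enough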;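 also: 0% = DMSO wells with 35 nM protein and 100% = DMSO wells with 750 nM protein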
EBNA-1 inh – blocks EBNA-1 binding to DNA. EBNA-1 DNA binding, fluorescence polarization. inhibition, % at 14.8 µM. actives 0.34% (n = 300,000); in the data active = inhibition above about 28%
PG9 bind confirm – confirmation of small molecules binding HIV-1 gp120 antibody PG9. shares compounds with PG9 Ab binder. TR-FRET PG9 antibody binding, biochemical. inhibition, % at 6.7 µM. actives 90% (n = 1,500). AID 651571; in the data active = inhibition above about 9%
PGV04 Ab binding – binds control antibody PGV04 in PG9 binder counter-screen; shares compounds with PG9 Ab binder; TR-FRET PGV04 antibody-gp120 binding, biochemical; inhibition, % at 6.7 µM; actives 95% (n = 1,500); in the data active = inhibition above about 9.5%
Active calls of the source: *; / = no result given. Only some compounds are listed: those with a hit (about 1.9% of all), similar ones and a draw of the others.

SMILES	ZTA counter	NCF1 inh	aDG glyco act	PG9 Ab binder	Rev-erbA mod	EBNA-1 inh	PG9 bind confirm	PGV04 Ab binding
CCOC(=O)c1[nH]c2ccccc2c1NC(=O)c1ccc(S(=O)(=O)N2CCCCC2)cc1	-1	-5	0	-2	-2	15	/	/
Cc1cc(SCC(=O)N2CCCC2=O)nc2c(C)cccc12	1	/	0	1	0	-11	/	/
CCOC(=O)c1ccc(NC(=O)CSc2nnc(SCc3cccc4ccccc34)s2)cc1	/	/	/	/	6	/	/	/
COc1ccc(C2/C(=C(\O)c3ccc4c(c3)OCCO4)C(=O)C(=O)N2Cc2cccnc2)cc1OC (stereo not given)	5	/	0	3	-6	2	/	/
O=C(NCc1cccnc1)c1ccc(Cn2c(=S)[nH]c3ccc(Br)cc3c2=O)cc1	5	8	0	10*	9	15	13*	13*
c1ccc(Cn2c(SCC3CCC3)nnc2-c2cccnc2)cc1	/	/	/	/	0	/	/	/
Cc1cc(N2C(=O)C(O)=C(C(=O)c3cc4ccccc4o3)C2c2ccc(Br)cc2)no1 (stereo not given)	-8	/	0	12*	-2	7	32*	45*
COc1ccc(CC(=O)Nc2ccc(N3CCN(c4ccc(OC)cc4)CC3)c(C#N)c2)cc1	5	-11	0	9.1*	8	-15	18*	24*
Cc1ccccc1NC(=O)Nc1nc2ccc(S(C)(=O)=O)cc2s1	38*	-3	0	11*	6	155*	12*	28*
CC(C)=CCN1CCN(Cc2ccc(N3CCNC3=O)cc2)CC1CCO (stereo not given)	1	8	0	-1	0	-1	/	/
N#Cc1c(SC(C(=O)O)c2ccccc2)nc2c(c1-c1cccs1)CCCC2 (stereo not given)	0	-13	0	20*	-8	10	32*	44*
Cc1ccc(S(=O)(=O)CCC(=O)N(CCCN2CCOCC2)c2nc3ccccc3s2)cc1	-12	/	0	9.6*	5	4	7	11*
COC(=O)[C@]12C[C@H](CC(=O)NCc3cccs3)C(=O)N(CCc3ccc(OC)c(OC)c3)C1=C[C@H](C1CCCC1)O[C@@H]2C	/	/	/	/	4	/	/	/
CCCN(CCC)C(=O)C(CCC(=O)OCCCN1CCN(CCOC(=O)Cc2c(C)n(C(=O)c3ccc(Cl)cc3)c3ccc(OC)cc23)CC1)NC(=O)c1ccccc1 (stereo not given)	/	/	/	/	6	/	/	/
CC(C)(C)N1Cc2nnn(Cc3ccccc3)c2-c2ccccc2S1(=O)=O	/	/	/	/	1	/	/	/
COC(=O)C[C@@H]1CC[C@H]2[C@@H](COc3ccc(NC(=O)Nc4ccccc4C)cc3C(=O)N2C)O1	/	/	/	/	4	/	/	/
COc1cccc(NC(=O)c2cnc(SCC(=O)NCc3ccc4c(c3)OCO4)n(C)c2=O)c1	-5	/	0	26*	7	-4	30*	43*
Cc1cc(SCCC(=O)O)nc2c(C)cccc12	-16	-7	0	11*	-1	-6	14*	18*
O=C(O)c1cc(-c2cccnc2)nc2ccc(Br)cc12	-5	1	0	44*	-5	-10	56*	69*
CCOC(=O)Nc1nc(C)c(C(=O)c2ccc(Cl)cc2)s1	6	1	0	10*	4	-8	17*	33*
N#Cc1c(SCC(=O)O)nc(-c2ccccc2)c2c1CCCC2	-4	-7	0	13*	-7	2	19*	24*
COc1ccc(NC(=O)CSc2ncnc3scc(-c4ccc(C)cc4)c23)cc1OC	/	/	/	/	-1	/	/	/
COc1cccc(C(=O)NC2CC3CCCC(C2)N3CC(=O)Nc2ccc(N(C)C)cc2)c1 (stereo not given)	-20	-4	0	-5	0	-1	/	/
CCc1cc2c(SCC(=O)Nc3cc(C)on3)ncnc2s1	-11	-14	0	22*	12	0	32*	48*
CNc1nn(-c2cccc(Cl)c2)nc1N	12	-61	0	21*	1	-1	21*	27*
